Results filed as inconclusive are left out. Where a structure was tested more than once in an assay, its records may differ in their call. Calls of active or inactive are those of the source. Unless noted, calls come from the whole dose curve.

A short description of test [1]: Nuclear factor erythroid 2-related factor 2/antioxidant responsive element (Nrf2/ARE) small molecule agonists: qHTS cell viability counter screen in human keratinocytes (AID 1919968; active = well fitted curve in the direction sought with a large enough effect in the repeat runs; an effect the other way counts as inactive or inconclusive; note: nearly all actives have a fitted effect of over 55% in size). The procedure, abridged: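 Fluorescence read-out from CellTiter-Fluor after 1 h at 37 C. Wells held HaCaT-derived ARE-luciferase reporter cells (1,500/well) treated 23 h with DMSO-dissolved compounds. Run in the same wells as the luciferase agonist read.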
A general note: Quantitative high-throughput screening tests each substance at several concentrations.

Test [2] can be described thus: Nuclear factor erythroid 2-related factor 2/antioxidant responsive element (Nrf2/ARE) small molecule agonists: luciferase reporter gene qHTS assay in human keratinocytes (AID 1919969). Note: nearly all actives have a fitted effect of over 35% in size. Note: potency is the fitted concentration of half-maximal effect. On the technique in general: A reporter such as luciferase makes a cellular process visible.
The target of test [3] is Gonadotropin-releasing hormone receptor (Homo sapiens) (UniProt P30968). The test can be described thus: Human gonadotropin-releasing hormone receptor (GnRHR) small molecule agonists, calcium flux assay in GnRHR-HEK293 cells (AID 1920063). Note: nearly all actives have a fitted effect of over 35% in size. The procedure, abridged:
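Calcium-dye fluorescence, Ex/Em=480/540, recorded every 1 sec over 3 min after compound addition to GnRHR-HEK293 cells. Cells had been seeded 18 hours earlier and dye-loaded for 1 hour at 37 C. Fifteen concentrations, triplicates.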
(In general: Calcium flux is commonly read through the fluorescence of an indicator in the cells.)

Test [4] deals with KiSS-1 receptor (Homo sapiens) (UniProt Q969F8). Put plainly: Human kisspeptin (KISS1R) small molecule agonists, calcium flux assay in KISS1R-HEK293 cells (AID 1920064; active = well fitted curve in the direction sought with a large enough effect in the repeat runs; an effect the other way counts as inactive or inconclusive). The procedure, abridged: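 Calcium flux read-out: kinetic fluorescence at Ex/Em=480/540, 1 s intervals over 3 min, after pin-tool compound addition to dye-loaded KISS1R-HEK293 cells. Fifteen concentrations, triplicates.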

The nature of test [5]: G protein-coupled receptor (GPCR) small molecule agonists, calcium flux assay: HEK293 wild type cell line counter screen (AID 1920065). The procedure, abridged: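 Agonist mode; 18 h seeding at 37 C, 1 h dye load at 37 C; compounds pinned from DMSO, ATP as positive control; kinetic fluorescence 480/540 nm, 3 min, 1 s reads; 15 concentrations, triplicate.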
Test [6] can be described thus: p53 small molecule agonists, cell-based qHTS assay with human liver microsomes (AID 1963577). The method in brief:
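p53RE-bla cells, 4,000/well, compound added after 5 h, with human liver microsomes 0.5 mg/mL and NADPH 0.5 mg/mL final; 16 h at 37 C, then LiveBLAzer 2 h RT, fluorescence.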

Test [7] can be described thus: p53 small molecule agonists, cell-based qHTS assay with rat liver microsomes (AID 1963578). The procedure, abridged:
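p53RE-bla cells, 4,000/well, pre-incubated 5 h, then given compounds plus rat liver microsomes (0.5 mg/mL final) and NADPH (0.5 mg/mL final). Incubation 16 h at 37 C; beta-lactamase reporter read by LiveBLAzer fluorescence after 2 h at room temperature.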

A short description of test [8]: p53 small molecule agonists, cell-based qHTS assay with human liver microsomes: qHTS cell viability counter screen (AID 1963579). Note: nearly all actives have a fitted effect of over 45% in size. Note: potency is the fitted concentration of half-maximal effect. The procedure, abridged:
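p53RE-bla cells, 4,000/well, dosed 5 hours after plating, with human liver microsomes (0.5 mg/mL final) plus NADPH (0.5 mg/mL final), 16 hours at 37 C. Viability read as CellTiter-Glo luminescence after 30 min at room temperature.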

The nature of test [9]: p53 small molecule agonists, cell-based qHTS assay with rat liver microsomes: qHTS cell viability counter screen (AID 1963580). Note: nearly all actives have a fitted effect of over 45% in size. Note: potency is the fitted concentration of half-maximal effect. The method in brief:
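Cytotoxicity counter screen: intracellular ATP read by CellTiter-Glo luminescence in the p53 reporter wells. HCT-116 p53RE-bla cells were treated for 16 h at 37 C alongside rat liver microsomes and NADPH, each 0.5 mg/mL final.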

Test [10] in a line: p53 small molecule agonists, cell-based qHTS assay: qHTS cell viability counter screen (AID 1963581). Note: nearly all actives have a fitted effect of over 45% in size. The procedure, abridged:
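Cytotoxicity read-out: ATP-based luminescence (CellTiter-Glo, 30 min RT) measured in the same wells as the p53 reporter assay, HCT-116 p53RE-bla cells, 16 h compound exposure at 37 C.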

The nature of test [11]: p53 small molecule agonists, cell-based qHTS assay (AID 1963582; active = well fitted activation curve with a large enough effect in the signal ratio in the repeat runs, not every such curve was filed as active; the % refers to the signal ratio). The procedure, abridged: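 Fluorescence intensity read-out of a beta-lactamase reporter under a p53 response element. Cells were exposed to DMSO-dissolved compounds for 16 h at 37 C, then developed with FRET substrate for 2 h at RT.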
Test [12] concerns the target 5-hydroxytryptamine receptor 2A (Homo sapiens) (UniProt P28223). Put plainly: 5-hydroxytryptamine receptor 2A (HTR2A) small molecule agonists, cell-based qHTS assay (AID 1963587). Note: nearly all actives have a fitted effect of over 30% in size. The method in brief: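 Kinetic calcium-flux fluorescence (2 min, 1 sec intervals) after compound addition in agonist mode. HTR2A-CHO cells were cultured 18 h, then dye-loaded 1 h at 37 C.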

Test [13] addresses Muscarinic acetylcholine receptor M1 (Homo sapiens) (UniProt P11229). The test can be described thus: Cholinergic receptor muscarinic 1 (CHRM1) small molecule antagonists, cell-based qHTS assay (AID 1963588). Note: nearly all actives have a fitted effect of over 40% in size. The method in brief:
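Compounds were tested at 15 concentrations in three independent runs. Dye-loaded CHRM1-CHO cells were exposed 5 min at room temperature before stimulation by acetylcholine added at 50nM. Intracellular calcium was read kinetically on FDSS for 3 min.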

Test [14] has the same target. Put plainly: Cholinergic receptor muscarinic 1 (CHRM1) small molecule agonists, cell-based qHTS assay (AID 1963589). Note: nearly all actives have a fitted effect of over 35% in size. The method in brief: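 Calcium flux read-out: kinetic fluorescence at 1 sec intervals after pin-tool compound addition to dye-loaded CHRM1-CHO cells (human M1). Agonist mode; 15 concentrations tested in triplicate independent runs.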
Test [15] is described as follows: cAMP Responsive Elements (CRE) small molecule agonists, cell-based qHTS assay (AID 1963590). The procedure, abridged:
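Beta-lactamase reporter readout: LiveBLAzer B/G FRET substrate, 2 h at room temperature, added after 3 h compound treatment of CRE-bla HEK 293T cells at 37 C/5% CO2.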

Test [16] is described as follows: cAMP Responsive Elements (CRE) small molecule antagonists, cell-based qHTS assay (AID 1963591; active = well fitted inhibition curve with a large enough effect in the signal ratio in the repeat runs, not every such curve was filed as active; the % refers to the signal ratio). The method in brief:
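HEK293T CRE-bla; 18 h preincubation; compound pin-transfer; NKH477 0.25 uM final, 3 h, 37 C; LiveBLAzer FRET substrate 2 h RT.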

The target of test [17] is Beta-2 adrenergic receptor (Homo sapiens) (UniProt P07550). The test can be described thus: Adrenergic beta2 receptor (ADRB2) small molecule antagonists, cell-based qHTS assay (AID 1963592). Note: series mostly up to about 92 µM; nearly all actives have a fitted effect of over 50% in size. The method in brief: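 Assay format: CHO-ADRB2 cells, 18-20hr seeding at 37C/5% CO2, then compound plus 1nM isoproterenol agonist mix for 0.5hr RT. Homogeneous time-resolved fluorescence cAMP detection after 1hr, expressed as 665/615 nm ratio.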

Test [18] addresses D(2) dopamine receptor (Homo sapiens) (UniProt P14416). The test can be described thus: Dopamine D2 receptor (DRD2) small molecule agonists, cell-based qHTS assay (AID 1963594). Note: nearly all actives have a fitted effect of over 35% in size. The procedure, abridged:
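cAMP accumulation in DRD2-HEK293 cells measured by HTRF after 1 h detection; compounds added 10 min before NKH477 (200nM […]) forskolin-analogue stimulation, 30 min at room temperature, with Ro20-1724 present at 0.1 mM final.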

Test [19] has the same target. The test can be described thus: Dopamine D2 receptor (DRD2) small molecule antagonists, cell-based qHTS assay (AID 1963595; active = well fitted inhibition curve with a large enough effect in the signal ratio in the repeat runs, with a control signal flat; the % refers to the signal ratio). The method in brief:
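Antagonism was scored as restored cAMP in HEK293-DRD2 cells. These cells were stimulated with 200 nM NKH477 and 12 nM quinpirole for 30 min at room temperature, in the presence of 0.1 mM Ro20-1724.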

In test [20] the target is 5-hydroxytryptamine receptor 2A (Homo sapiens) (UniProt P28223). Put plainly: 5-hydroxytryptamine receptor 2A (HTR2A) small molecule antagonists, cell-based qHTS assay (AID 1963586). Note: nearly all actives have a fitted effect of over 45% in size. The method in brief:
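CHO cells stably expressing human HTR2A were plated for 18 h at 37 C, then loaded with calcium dye for 1 h. Compounds were preincubated 5 min at room temperature before DOI (4 nM solution) was added. Kinetic fluorescence was read for 3 min.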

Sequence of D(2) dopamine receptor (Homo sapiens) (P14416 whole entry, looked up): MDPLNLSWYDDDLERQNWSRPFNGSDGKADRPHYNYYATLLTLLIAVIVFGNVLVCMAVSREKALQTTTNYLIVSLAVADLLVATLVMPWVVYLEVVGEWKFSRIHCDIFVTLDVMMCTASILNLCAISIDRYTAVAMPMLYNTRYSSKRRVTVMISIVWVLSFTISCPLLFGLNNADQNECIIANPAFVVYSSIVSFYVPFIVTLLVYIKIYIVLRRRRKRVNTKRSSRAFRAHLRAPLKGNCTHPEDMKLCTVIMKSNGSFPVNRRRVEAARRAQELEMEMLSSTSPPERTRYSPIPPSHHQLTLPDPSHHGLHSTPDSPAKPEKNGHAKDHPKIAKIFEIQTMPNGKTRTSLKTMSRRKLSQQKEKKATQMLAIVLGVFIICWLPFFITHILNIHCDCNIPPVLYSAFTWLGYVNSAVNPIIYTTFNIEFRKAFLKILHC
Sequence of Muscarinic acetylcholine receptor M1 (Homo sapiens) (P11229 whole entry, looked up): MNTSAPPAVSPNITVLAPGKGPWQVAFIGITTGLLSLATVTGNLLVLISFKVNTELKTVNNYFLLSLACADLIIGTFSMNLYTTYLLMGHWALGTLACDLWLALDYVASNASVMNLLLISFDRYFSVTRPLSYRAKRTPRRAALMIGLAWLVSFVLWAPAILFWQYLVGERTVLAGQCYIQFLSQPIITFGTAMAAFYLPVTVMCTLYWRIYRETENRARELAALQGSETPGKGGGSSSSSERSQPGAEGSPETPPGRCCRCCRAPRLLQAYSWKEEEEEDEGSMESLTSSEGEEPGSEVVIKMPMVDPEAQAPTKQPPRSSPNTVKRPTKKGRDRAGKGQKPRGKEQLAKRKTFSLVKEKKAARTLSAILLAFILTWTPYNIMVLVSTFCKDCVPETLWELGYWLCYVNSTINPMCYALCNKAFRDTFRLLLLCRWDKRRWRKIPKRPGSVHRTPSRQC
Sequence of Beta-2 adrenergic receptor (Homo sapiens) (P07550 whole entry, looked up): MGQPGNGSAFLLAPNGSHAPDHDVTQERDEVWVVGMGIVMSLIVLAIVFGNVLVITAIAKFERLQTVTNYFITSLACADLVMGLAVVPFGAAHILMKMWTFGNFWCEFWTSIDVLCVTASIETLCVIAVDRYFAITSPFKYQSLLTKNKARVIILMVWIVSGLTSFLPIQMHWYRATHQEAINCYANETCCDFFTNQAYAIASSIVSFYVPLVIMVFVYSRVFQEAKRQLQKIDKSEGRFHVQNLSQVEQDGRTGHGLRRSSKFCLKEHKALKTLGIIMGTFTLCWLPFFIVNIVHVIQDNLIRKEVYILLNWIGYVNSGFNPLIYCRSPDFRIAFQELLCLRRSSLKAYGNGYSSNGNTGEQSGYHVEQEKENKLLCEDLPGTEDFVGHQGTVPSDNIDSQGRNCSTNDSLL
Sequence of 5-hydroxytryptamine receptor 2A (Homo sapiens) (P28223 whole entry, looked up): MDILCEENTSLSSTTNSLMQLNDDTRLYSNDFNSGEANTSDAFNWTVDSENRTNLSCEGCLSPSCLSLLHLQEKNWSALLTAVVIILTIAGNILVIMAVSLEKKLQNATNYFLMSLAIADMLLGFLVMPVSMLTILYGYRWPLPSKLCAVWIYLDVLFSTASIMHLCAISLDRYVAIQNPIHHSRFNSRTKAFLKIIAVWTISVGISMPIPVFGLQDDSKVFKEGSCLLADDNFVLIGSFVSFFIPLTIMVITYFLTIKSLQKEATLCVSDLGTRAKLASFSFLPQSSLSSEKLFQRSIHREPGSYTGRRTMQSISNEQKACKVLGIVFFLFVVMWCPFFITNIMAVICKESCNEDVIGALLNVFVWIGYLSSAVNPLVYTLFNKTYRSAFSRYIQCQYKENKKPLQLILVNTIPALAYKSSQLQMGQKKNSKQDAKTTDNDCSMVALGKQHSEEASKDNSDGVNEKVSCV
Sequence of Gonadotropin-releasing hormone receptor (Homo sapiens) (P30968 whole entry, looked up): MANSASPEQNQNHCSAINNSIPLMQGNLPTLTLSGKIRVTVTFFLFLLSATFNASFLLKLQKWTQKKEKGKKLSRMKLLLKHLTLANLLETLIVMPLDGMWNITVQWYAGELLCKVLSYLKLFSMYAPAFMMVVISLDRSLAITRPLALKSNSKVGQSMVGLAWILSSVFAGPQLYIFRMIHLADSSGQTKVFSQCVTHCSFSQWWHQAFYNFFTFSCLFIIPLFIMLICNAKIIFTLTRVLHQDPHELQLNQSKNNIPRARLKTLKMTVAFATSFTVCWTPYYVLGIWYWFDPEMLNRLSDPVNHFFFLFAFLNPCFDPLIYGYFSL
Sequence of KiSS-1 receptor (Homo sapiens) (Q969F8 whole entry, looked up): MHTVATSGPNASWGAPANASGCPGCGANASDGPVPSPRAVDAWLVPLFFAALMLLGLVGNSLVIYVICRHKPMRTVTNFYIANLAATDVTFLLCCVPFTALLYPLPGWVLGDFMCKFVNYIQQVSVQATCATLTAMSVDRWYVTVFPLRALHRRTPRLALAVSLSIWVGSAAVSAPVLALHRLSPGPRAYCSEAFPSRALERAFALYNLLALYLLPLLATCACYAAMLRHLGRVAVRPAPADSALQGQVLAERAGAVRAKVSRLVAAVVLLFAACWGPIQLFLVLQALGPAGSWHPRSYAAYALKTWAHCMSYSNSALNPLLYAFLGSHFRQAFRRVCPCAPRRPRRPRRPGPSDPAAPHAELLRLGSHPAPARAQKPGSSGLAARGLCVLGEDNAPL

As to `CSc1nnc(C(C)(C)C)c(=O)[nH]1`, the Potency entry in test [1], in test [2], in test [3], in test [4], in test [5] and in test [6] was “inactive” throughout. Moreover, the Potency result in [7], in [8], in test [9], in test [10], in test [11] and in [12] was “inactive” throughout. For the same compound, the Potency entry in test [13], in test [14], in test [15], in [16], in test [17] and in test [18] was “inactive” throughout. In addition, in test [19], the Potency entry was “inactive”.

Turning to `CCCCCCCOC(=O)c1ccccc1C(=O)OCCCCCCC`, the Potency result in test [1], in test [2], in [3], in [4], in [5] and in [6] was “inactive” each time. For the same compound, the Potency result in test [7], in test [8], in [9], in [10], in test [20] and in test [12] was “inactive” in each case. The Potency entry in [13], in [14], in test [15], in test [16], in test [17] and in test [18] was “inactive” in each case. Moreover, the Potency entry in test [19] was “inactive”.

Regarding `O=CC1CC=CCC1` (stereo not drawn), the Potency entry in test [1], in [2], in test [3], in [4], in [5] and in test [6] was “inactive” in each case. Further, the Potency result in [7], in test [8], in test [9], in [10], in [11] and in [12] was “inactive” each time. The Potency entry in test [13], in test [14], in test [16], in test [17], in test [18] and in test [19] was “inactive” each time.

With `CC(C)CC(O)Cc1ccccc1` (stereo not drawn), the Potency result in test [1], in test [2], in test [3], in [4], in test [5] and in test [6] was “inactive” throughout. For the same compound, the Potency result in test [7], in [8], in test [9], in [10], in [20] and in [12] was “inactive” each time. In addition, the Potency entry in test [13], in test [14], in test [15], in test [16], in [17] and in test [18] was “inactive” in each case. The Potency entry in test [19] was “inactive”.

On to `Cc1cccc(C)c1NC(=O)CN1CCCCCC1`, for which the Potency result in [1], in [2], in test [3], in test [4], in test [5] and in test [6] was “inactive” throughout. Also, the Potency result in [7], in test [8], in test [9], in test [10], in [20] and in test [12] was “inactive” each time. Moreover, the Potency result in test [13], in test [14], in test [15], in test [16], in [17] and in test [19] was “inactive” each time.

Consider `Cc1oncc1C(=O)Nc1ccc(C(F)(F)F)cc1`, for which the Potency result in test [1], in [3], in test [4], in [5], in test [6] and in [7] was “inactive” throughout. Moreover, the Potency entry in test [10], in test [11], in test [16], in [17], in test [18] and in test [19] was “inactive” each time. Moreover, the Potency in [2] is 27.3 µM (active) and inactive; in test [8], 20.4 µM (active) and inactive; in [9], 20.4 µM (active).

The values above are taken from PubChem BioAssay (Tox21).
